Assay in all cases: log2 fold change, soluble protein after heating vs DMSO (PISA); higher = thermal stabilisation; K562 cells, 10 uM, 30 min; active = over 0.2 and 3.5 SD of the protein, either way, in both replicates (recomputed)
Compound in test [1]: CC[C@@H]1C(=O)N(C)c2cnc(Nc3ccc(C(=O)NC4CCN(C)CC4)cc3OC)nc2N1C1CCCC1
The gist of the method:
(§1)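 K562 cells at 2×10^6 cells/mL were treated for 30 min with 10 μM compound, and aliquots were heated for 3 min over 48°C-58°C before pooling. Extraction used PBS with 0.5% NP-40 at 4°C, and soluble protein was the supernatant after 21,000xg for 90 min, measured by TMTpro 16plex LC-MS/MS with channel sums equalised. Thermal stability values, relative to control samples and from duplicates, are log2 fold changes.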

Compound in test [2]: CC[C@H](C)N1C=C(C2=C(C=C(C=C21)C3=CN=C(C=C3)N4CCNCC4)C(=O)NCC5=C(C=C(NC5=O)C)C)C
The procedure, abridged:
as §1

Compound in another test: CC[C@H](C)[C@@H](C(=O)N[C@@H]([C@@H](C)O)C(=O)N[C@@H](CC(C)C)C(=O)[C@]1(CO1)C)NC(=O)[C@H]([C@@H](C)CC)N(C)C(=O)C [epoxomicin]
The procedure, abridged: as §1

Compound in test [3]: CCn1c(C(=O)N(C2CC2)C2CC2)cc2c3c(ncn3C)c(Nc3cc(C)n(C)n3)nc21
The procedure, abridged: as §1

Compound in test [4]: CN(C)CC(=O)Nc1ccc2[nH]c(=O)c3ccccc3c2c1
The gist of the method: as §1

Compound in a further test: CN(CCOC1=CC=C(C=C1)C[C@H]2C(=O)NC(=O)S2)C3=CC=CC=N3 (racemic) [rosiglitazone]
The gist of the method:
as §1

Compound in test [5]: CN1C2=C(C3=C1C(=O)N(N=C3)CC4=CC(=CC=C4)N)SC(=C2)S(=O)C
The gist of the method: as §1

Compound in the next test: CC[C@@H]1C(=O)N(C)c2cnc(Nc3ccc(C(=O)N[C@H]4CC[C@H](N5CCN(CC6CC6)CC5)CC4)cc3OC)nc2N1C(C)C [volasertib]
The gist of the method:
as §1

Compound in test [6]: CCn1cc(-c2ccnc3[nH]c(-c4cccc(CN(C)C)c4)cc23)c(-c2ccc(NC(=O)N(C)C)cc2)n1
The gist of the method:
as §1

Compound in test [7]: CN1CCC(CNc2ccc3ncc(-c4cccc(OC(F)(F)F)c4)n3n2)CC1
The procedure, abridged: as §1

Targets with a hit are over-represented here; the source holds about 7,900 in all. About 0.6% of all pairs of compound and target were hits. Values without a mark were called inactive.

Sequence of UniProt Q9NXE4 (Q9NXE4 whole entry, looked up): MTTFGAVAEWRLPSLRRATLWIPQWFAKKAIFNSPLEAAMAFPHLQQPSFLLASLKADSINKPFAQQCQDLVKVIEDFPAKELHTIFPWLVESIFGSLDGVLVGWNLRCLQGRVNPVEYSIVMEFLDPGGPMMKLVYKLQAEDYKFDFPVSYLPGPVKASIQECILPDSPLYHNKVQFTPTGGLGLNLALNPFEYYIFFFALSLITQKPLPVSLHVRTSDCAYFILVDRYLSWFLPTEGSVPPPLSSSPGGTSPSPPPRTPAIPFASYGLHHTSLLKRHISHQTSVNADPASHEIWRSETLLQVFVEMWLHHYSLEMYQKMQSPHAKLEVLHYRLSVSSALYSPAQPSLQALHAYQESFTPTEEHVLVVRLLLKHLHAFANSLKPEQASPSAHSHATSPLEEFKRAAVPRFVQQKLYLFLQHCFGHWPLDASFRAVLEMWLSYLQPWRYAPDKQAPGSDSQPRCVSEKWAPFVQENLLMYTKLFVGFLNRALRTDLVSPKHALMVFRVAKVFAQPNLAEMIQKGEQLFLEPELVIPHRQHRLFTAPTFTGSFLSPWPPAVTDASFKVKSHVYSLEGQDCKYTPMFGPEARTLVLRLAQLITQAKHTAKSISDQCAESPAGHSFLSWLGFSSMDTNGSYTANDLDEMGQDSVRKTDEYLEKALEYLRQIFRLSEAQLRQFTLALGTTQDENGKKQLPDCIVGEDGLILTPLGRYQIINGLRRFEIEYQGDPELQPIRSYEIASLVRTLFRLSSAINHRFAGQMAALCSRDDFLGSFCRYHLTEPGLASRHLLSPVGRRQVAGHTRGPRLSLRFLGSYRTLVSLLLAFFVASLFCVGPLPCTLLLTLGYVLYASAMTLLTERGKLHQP
Sequence of UniProt P36956 (P36956 whole entry, looked up): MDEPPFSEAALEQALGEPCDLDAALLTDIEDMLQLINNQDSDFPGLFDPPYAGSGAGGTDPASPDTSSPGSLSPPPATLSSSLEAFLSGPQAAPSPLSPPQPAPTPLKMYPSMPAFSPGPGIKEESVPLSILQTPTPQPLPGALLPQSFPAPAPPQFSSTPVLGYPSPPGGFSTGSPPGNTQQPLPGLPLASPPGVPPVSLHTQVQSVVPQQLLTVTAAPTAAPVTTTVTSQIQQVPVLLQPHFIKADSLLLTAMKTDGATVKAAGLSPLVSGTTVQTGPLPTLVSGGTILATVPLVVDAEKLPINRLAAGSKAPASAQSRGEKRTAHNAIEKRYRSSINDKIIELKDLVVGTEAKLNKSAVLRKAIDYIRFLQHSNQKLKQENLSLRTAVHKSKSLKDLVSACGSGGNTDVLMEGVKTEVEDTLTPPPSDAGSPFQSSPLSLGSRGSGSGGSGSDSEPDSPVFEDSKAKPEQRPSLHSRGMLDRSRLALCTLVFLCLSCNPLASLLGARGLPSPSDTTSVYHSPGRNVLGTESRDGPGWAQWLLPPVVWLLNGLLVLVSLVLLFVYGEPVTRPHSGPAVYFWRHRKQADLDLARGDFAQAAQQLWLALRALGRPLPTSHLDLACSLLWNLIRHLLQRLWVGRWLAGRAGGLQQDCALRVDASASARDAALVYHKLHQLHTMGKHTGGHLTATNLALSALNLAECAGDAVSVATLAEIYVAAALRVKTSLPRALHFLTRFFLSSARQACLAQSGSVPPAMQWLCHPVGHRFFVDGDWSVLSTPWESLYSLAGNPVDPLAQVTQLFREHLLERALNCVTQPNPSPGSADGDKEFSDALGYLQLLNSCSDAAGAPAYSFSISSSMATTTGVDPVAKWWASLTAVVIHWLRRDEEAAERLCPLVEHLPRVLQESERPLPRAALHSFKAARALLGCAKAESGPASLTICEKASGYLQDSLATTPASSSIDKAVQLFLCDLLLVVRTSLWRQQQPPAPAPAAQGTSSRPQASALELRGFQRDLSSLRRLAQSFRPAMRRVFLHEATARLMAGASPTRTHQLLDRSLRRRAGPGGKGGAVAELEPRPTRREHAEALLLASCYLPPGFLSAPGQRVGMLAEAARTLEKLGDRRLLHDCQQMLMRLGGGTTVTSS
Sequence of UniProt O60749 (O60749 whole entry, looked up): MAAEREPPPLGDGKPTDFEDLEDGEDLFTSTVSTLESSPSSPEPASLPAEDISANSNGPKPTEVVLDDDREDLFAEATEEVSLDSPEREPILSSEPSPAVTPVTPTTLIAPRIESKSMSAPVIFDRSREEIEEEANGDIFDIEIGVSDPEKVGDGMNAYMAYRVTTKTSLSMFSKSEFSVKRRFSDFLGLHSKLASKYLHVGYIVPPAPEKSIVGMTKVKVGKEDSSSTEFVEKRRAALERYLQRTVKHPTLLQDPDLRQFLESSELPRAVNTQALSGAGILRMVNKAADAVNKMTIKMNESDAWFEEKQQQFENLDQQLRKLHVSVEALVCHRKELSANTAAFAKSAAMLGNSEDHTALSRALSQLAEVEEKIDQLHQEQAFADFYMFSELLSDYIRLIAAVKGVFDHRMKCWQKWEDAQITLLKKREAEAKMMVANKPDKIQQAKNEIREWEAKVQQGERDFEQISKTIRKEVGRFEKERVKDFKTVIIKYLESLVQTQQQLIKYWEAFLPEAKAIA
Sequence of UniProt P35711 (P35711 whole entry, looked up): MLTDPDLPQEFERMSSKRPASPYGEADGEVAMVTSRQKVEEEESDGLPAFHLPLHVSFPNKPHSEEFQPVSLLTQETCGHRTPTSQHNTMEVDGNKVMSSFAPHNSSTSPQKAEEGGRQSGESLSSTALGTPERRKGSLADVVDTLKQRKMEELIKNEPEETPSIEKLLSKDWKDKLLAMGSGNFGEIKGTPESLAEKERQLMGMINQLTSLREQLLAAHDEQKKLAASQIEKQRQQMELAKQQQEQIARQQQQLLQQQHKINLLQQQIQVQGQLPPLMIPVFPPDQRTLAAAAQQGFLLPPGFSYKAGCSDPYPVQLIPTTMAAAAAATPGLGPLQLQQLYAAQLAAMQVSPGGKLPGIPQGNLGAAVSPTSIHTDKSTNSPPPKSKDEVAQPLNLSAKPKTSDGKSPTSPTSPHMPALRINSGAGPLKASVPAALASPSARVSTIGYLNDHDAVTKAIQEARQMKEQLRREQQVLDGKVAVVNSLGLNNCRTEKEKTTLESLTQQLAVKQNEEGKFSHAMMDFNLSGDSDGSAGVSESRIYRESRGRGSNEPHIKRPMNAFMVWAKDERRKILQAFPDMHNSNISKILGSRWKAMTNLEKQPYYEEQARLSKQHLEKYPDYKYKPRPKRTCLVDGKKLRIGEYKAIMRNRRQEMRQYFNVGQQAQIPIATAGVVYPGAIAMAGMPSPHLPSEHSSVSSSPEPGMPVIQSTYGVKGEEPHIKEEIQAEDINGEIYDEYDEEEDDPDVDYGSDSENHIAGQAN
Sequence of UniProt Q9BYX2 (Q9BYX2 whole entry, looked up): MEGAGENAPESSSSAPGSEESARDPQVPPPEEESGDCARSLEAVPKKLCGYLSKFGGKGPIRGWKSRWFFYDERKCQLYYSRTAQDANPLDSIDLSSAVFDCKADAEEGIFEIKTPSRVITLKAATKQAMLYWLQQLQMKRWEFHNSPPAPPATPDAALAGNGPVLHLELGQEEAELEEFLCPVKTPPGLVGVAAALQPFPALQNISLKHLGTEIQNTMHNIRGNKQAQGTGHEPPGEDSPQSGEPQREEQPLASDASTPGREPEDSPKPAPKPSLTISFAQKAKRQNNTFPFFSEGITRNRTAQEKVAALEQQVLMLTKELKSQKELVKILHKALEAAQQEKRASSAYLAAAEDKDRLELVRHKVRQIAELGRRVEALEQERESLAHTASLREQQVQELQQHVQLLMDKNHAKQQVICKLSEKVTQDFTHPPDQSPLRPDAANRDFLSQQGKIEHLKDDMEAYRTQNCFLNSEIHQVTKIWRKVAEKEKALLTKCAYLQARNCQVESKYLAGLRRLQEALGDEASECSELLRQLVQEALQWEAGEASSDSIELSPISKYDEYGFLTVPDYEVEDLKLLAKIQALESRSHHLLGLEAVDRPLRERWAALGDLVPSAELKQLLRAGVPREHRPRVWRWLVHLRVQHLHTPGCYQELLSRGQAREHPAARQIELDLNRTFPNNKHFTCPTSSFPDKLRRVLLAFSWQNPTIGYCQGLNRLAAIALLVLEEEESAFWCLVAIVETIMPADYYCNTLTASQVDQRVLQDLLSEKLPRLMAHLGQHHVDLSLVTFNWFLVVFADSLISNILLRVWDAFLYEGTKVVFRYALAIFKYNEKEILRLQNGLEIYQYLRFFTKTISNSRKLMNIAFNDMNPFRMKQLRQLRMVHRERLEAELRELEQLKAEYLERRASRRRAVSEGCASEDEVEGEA
Sequence of UniProt Q8IWA5 (Q8IWA5 whole entry, looked up): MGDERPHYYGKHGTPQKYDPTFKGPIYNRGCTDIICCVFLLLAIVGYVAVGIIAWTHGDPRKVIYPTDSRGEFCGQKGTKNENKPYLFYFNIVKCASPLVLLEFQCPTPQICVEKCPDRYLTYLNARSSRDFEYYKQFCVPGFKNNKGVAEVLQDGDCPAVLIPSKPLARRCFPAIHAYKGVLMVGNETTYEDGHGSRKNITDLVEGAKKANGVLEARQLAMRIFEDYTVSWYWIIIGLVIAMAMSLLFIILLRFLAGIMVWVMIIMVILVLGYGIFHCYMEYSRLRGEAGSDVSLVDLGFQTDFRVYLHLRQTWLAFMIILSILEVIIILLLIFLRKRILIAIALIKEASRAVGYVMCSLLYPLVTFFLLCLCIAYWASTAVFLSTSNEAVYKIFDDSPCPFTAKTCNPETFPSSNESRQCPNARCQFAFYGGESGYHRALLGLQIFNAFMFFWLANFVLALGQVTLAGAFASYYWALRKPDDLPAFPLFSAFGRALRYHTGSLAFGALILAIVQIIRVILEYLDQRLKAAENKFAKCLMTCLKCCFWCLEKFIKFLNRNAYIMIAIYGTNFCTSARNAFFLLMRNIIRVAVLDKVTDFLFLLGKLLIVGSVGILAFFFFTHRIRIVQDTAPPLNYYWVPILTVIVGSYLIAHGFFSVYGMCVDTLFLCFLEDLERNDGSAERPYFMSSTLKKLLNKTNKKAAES
Sequence of UniProt Q9H4I9 (Q9H4I9 whole entry, looked up): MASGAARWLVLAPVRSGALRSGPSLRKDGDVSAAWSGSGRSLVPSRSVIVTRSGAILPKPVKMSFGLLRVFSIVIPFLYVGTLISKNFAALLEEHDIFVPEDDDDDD

With SLC35B1 isoform 2 (UniProt P78383), the log2 fold change in test [1] was 0.123; in test [2] it was -0.017; in the test with epoxomicin it was 0.066; in test [3] it was 0.001; in test [4], 0.075; in the test with rosiglitazone, 0.044. Moreover, the log2 fold change in [5] is -0.111.
Consider TM7SF2 (UniProt O76062), for which the log2 fold change with volasertib was 0.907 (active); in test [2], -0.022; in [3] it was -0.111; in test [4] it was -0.435; in [5], 0.031.
Regarding STK38L (UniProt Q9Y2H1), the log2 fold change is 0.071 in test [1]; -0.011 in test [2]; 0.071 with epoxomicin; 0.031 in test [3]; -0.015 in test [6]; -0.045 in test [4]. In addition, the log2 fold change was 0.024 with rosiglitazone, -0.029 in test [5] and 0.016 in test [7].
Take SLC9A6 isoform 3 (UniProt Q92581): the log2 fold change in test [1] is -0.041; in the test with volasertib, -0.045; in test [3], 0.045; with rosiglitazone, -0.091; in [5], 0.008.
Consider STK17B (UniProt O94768), for which the log2 fold change in [3] was -0.099; with rosiglitazone, 0.07.
Turning to SMDT1 (UniProt Q9H4I9), the log2 fold change in test [1] is 0.08; with epoxomicin, -0.064; in [6] it was -0.044; in [4] it was 0.108; in the test with rosiglitazone it was -0.037; in test [5], 0.028. Further, the log2 fold change in test [7] was 0.01.
For SUPT5H isoform 2 (UniProt O00267), in test [4], the log2 fold change is 0.149.
Take SLC8B1 (UniProt Q6J4K2): the log2 fold change with volasertib was 0.156; in test [3], 0.09; in test [6] it was 0.091; in test [4], -0.005; with rosiglitazone, 0.058; in test [5], 0.086. The log2 fold change in test [7] is -0.509.
Regarding SREBF1 isoform 4 (UniProt P36956), the log2 fold change in test [1] was -0.511; with epoxomicin, -0.035; in test [3], -0.047; with rosiglitazone it was 0.025; in test [5], 0.198.
Take SOX5 (UniProt P35711): the log2 fold change in the test with volasertib was -0.082; in test [2] it was 0.014; in test [3], 0.099; in test [4], -0.062; with rosiglitazone, 0.046.
Take SPAG9 isoform 4 (UniProt O60271): the log2 fold change is -0.192 in test [1]; 0.093 in [2]; -0.066 in test [3]; -0.093 in test [4]; -0.029 in the test with rosiglitazone.
Consider SNX2 isoform 2 (UniProt O60749), for which the log2 fold change was -0.194 in test [1]; -0.06 with volasertib; 0.034 in the test with epoxomicin; -0.161 in [4]; 0.076 in the test with rosiglitazone; 0.086 in [5].
With SMARCA4 (UniProt P51532), the log2 fold change in [1] was 0.019; with volasertib, 0.121; in the test with epoxomicin, 0; in [3], -0.245; in test [6] it was 0.119; in test [4], -0.191. In addition, the results for the log2 fold change (with rosiglitazone; in test [5]; in test [7]) were 0.065, 0.177 and -0.046, respectively.
For TAF6L (UniProt Q9Y6J9), the log2 fold change with volasertib was -0.537 (active); in test [2], 0.118; in test [3], -0.179; in test [6], -0.04; in [5] it was 0.081; in test [7], -0.126.
In the case of SLC27A1 (UniProt Q6PCB7), the log2 fold change was -0.639 (active) in the test with volasertib; 0.022 in [2]; -0.021 with epoxomicin; -0.008 in test [3]; 0.008 in [4]; -0.01 with rosiglitazone. In addition, the log2 fold change in test [5] is -0.072.
In the case of TBC1D2 (UniProt Q9BYX2), the log2 fold change in test [1] is -0.055; with epoxomicin, -0.238; in [6] it was 0.087; in test [7] it was -0.019.
For TEX30 (UniProt Q5JUR7), the log2 fold change was -0.221 with volasertib; -0.044 in [2]; 0.007 with epoxomicin; -0.005 in test [3]; 0.079 in test [6]; 0.075 in test [4]. Further, the results for the log2 fold change (with rosiglitazone; in test [5]; in test [7]) were 0.028, 0.046 and -0.601 (active), respectively.
Regarding SYNE1 (UniProt Q8NF91), the log2 fold change in [1] was -0.01; in [2] it was -0.048; with epoxomicin, 0.047; in [3], -0.142; in test [6] it was -0.113; in test [4], 0.042. The log2 fold change with rosiglitazone is 0.031; in [5], 0.051; in test [7] it was -0.208.
With SMPD4 isoform 2 (UniProt Q9NXE4), the log2 fold change in the test with volasertib was -0.234; in test [6] it was -0.236; in test [4], -0.044; with rosiglitazone, -0.047; in test [5], 0.056; in test [7], -0.441.
Take SPIN4 (UniProt Q56A73): in test [3], the log2 fold change is 0.291.
For TCOF1 isoform 3 (UniProt Q13428), the log2 fold change was 0.001 in test [1]; -0.352 with epoxomicin; 0.03 in [3]; 0.155 in test [6]; -0.436 in test [7].
TC2N (UniProt Q8N9U0): the log2 fold change in test [2] is 0.029; in [4], -0.194; in test [5], 0.073.
On to THAP9 (UniProt Q9H5L6), for which the log2 fold change in [2] was -0.167; in the test with rosiglitazone, 0.008; in test [5], -0.039.
On to SLC44A2 isoform 2 (UniProt Q8IWA5), for which the log2 fold change in test [1] was 0.2; in test [2], 0; with epoxomicin, 0.053; in test [3], 0.014; in test [6] it was -0.105; in test [4], -0.048. Moreover, the log2 fold change with rosiglitazone is -0.016; in test [5], -0.154; in test [7], 0.259.
Take TCOF1 isoform 6 (UniProt Q13428): the log2 fold change is 0.04 in test [1]; -0.132 in [2]; -0.039 in [3]; -0.219 in test [4]; -0.173 with rosiglitazone.
